Experimental data as given in PubChem BioAssay AID1259249 (Broad Institute, 2017).
Values joined by “and” are separate entries in the source; they are usually repeats but may differ in a detail not shown here. Equal entries are not always repeated. The whole screen tested about 86,000 compounds, of which about 220 (0.26%) were called active.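 The calls were made as follows: active = mean growth activity at or below -80% and every replicate also at or below -80%; inconclusive = mean at or below -80% but some replicate above -80%; inactive = mean growth activity above -80%.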 The full list was thinned out, with actives kept by preference.

assay: blockers of Clostridium difficile growth – HTS, primary screen (AID 1259249); conditions: Clostridium difficile clinical isolate growth, OD600, 24 h; stronger effect = lower value; screened at 16 µg/mL (by protocol);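 also: 0% = DMSO wells and -100% = levofloxacin 16 µg/mL wells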

Compound | growth activity, negative = inhibition
O=C(C[C@H]1CC[C@@H]2[C@H](COC[C@@H](O)CN2C(=O)Nc2ccc(Cl)cc2)O1)NC1Cc2ccccc2C1 | -5.66% (inactive) and -5.56% (inactive)
COc1ccc(C#Cc2ccc3c(c2)[C@H]2[C@H](CCN2Cc2nccs2)[C@@H](CO)N3)cc1 | -3.82% (inactive)
CCO[C@H]1OC(C(=O)N2CCCCCCC2)=C[C@@H](c2ccc(C(F)(F)F)cc2)[C@@H]1CCCO | 9.8% (inactive)
CO[C@@H]1CN(C)C(=O)c2ccc(NS(=O)(=O)c3ccc(Cl)cc3)cc2OC[C@@H](C)N(C)C[C@@H]1C | -1.74% (inactive)
CO[C@@H]1CN(C)C(=O)c2cc(NC(=O)C3CC3)ccc2OC[C@@H](C)N(C(=O)c2ccccc2F)C[C@@H]1C | -0.472% (inactive)
Cc1noc(C)c1S(=O)(=O)N(C)C[C@@H]1OCCCC[C@@H](C)Oc2ccc(NC(=O)c3ccccc3)cc2C(=O)N([C@H](C)CO)C[C@H]1C | 5.17% (inactive)
O=C(N[C@H]1CC[C@H](CCNS(=O)(=O)c2ccc(F)cc2)O[C@H]1CO)c1cccc(F)c1 | -5.13% (inactive)
COc1ccc(S(=O)(=O)NC[C@@H]2CC[C@@H]3[C@@H](CN3Cc3cc(F)ccc3F)O2)cc1 | -8.36% (inactive)
CCC(=O)N1CC(=O)N2[C@@H](CO)[C@H](c3ccc(C#CC4CCCC4)cc3)[C@@H]2C1 | -2.43% (inactive)
COc1ccc(NC(=O)Nc2ccc3c(c2)C(=O)N([C@@H](C)CO)C[C@H](C)[C@H](CN(C)Cc2ccc(C(F)(F)F)cc2)OCCCC[C@H](C)O3)cc1 | 0.631% (inactive)
C/C=C/c1ccc([C@@H]2[C@@H](CO)N(C(=O)c3ccccc3)C23CN(C(C)=O)C3)cc1 | -2.56% (inactive)
O=C(C1CCCC1)N1CC(=O)N2[C@H](C1)[C@@H](c1ccc(-c3ccccc3F)cc1)[C@@H]2CO | 2.69% (inactive)
O=C(C1CCC1)N1CC(=O)N2[C@@H](CO)[C@@H](c3ccc(C#Cc4cccc(F)c4)cc3)[C@@H]2C1 | -12.4% (inactive)
N#C[C@@H]1[C@H](c2ccc(C#CC3CCCCC3)cc2)[C@@H](CO)N1S(=O)(=O)c1ccccc1 | -14.1% (inactive)
O=C(NCC[C@H]1CC[C@H](NS(=O)(=O)c2cccc(F)c2)[C@H](CO)O1)C1CCCCC1 | -5.15% (inactive)
N[C@@H]1CC[C@H](CCn2cc(C3CC3)nn2)O[C@@H]1CO | 5.59% (inactive)
COc1ccc2c3c(n(C)c2c1)[C@H](CO)N(S(=O)(=O)c1ccc(C)cc1)CC31CCN(C(=O)c2ccccn2)CC1 | 3.65% (inactive)
COc1ccc2c3c([nH]c2c1)[C@H](CO)N(Cc1nccs1)CC31CCN(C(=O)C2CCC2)CC1 | -4.33% (inactive)
CO[C@H]1CN(C)C(=O)c2ccc(NC(=O)C3CCCC3)cc2OC[C@H](C)N(C(=O)CC2CC2)C[C@@H]1C | -4% (inactive)
CC(C)C(=O)Nc1ccc2c(c1)C(=O)N(C)[C@@H]1CC[C@@H](CC(=O)NCCc3ccccc3)O[C@H]1CO2 | -2.19% (inactive)
C[C@@H]1CCCCO[C@@H](CN(C)C(=O)NC2CCCCC2)[C@H](C)CN([C@H](C)CO)C(=O)c2cc(NC(=O)Nc3cccc4ccccc34)ccc2O1 | 2.69% (inactive)
O=C(C[C@@H]1CC[C@H](NS(=O)(=O)c2ccc(F)cc2)[C@@H](CO)O1)NCc1ccccc1F | -8.59% (inactive)
O=C(C[C@@H]1CC[C@H]2[C@@H](COC[C@@H](O)CN2C(=O)Nc2ccc(Cl)cc2)O1)NC1Cc2ccccc2C1 | 2% (inactive) and 46.4% (inactive)
CO[C@@H]1CN(C)C(=O)c2ccc(NC(=O)C3CC3)cc2OC[C@H](C)N(C(C)=O)C[C@H]1C | 0.555% (inactive)
CCCN1[C@H](C(=O)N[C@H](C)c2ccccc2)[C@@H](CO)[C@@H]2Cn3c(ccc(-c4cccc(F)c4)c3=O)[C@@H]21 | 14.4% (inactive)
C[C@@H]1CCCCO[C@H](CN(C)CC2CCCCC2)[C@H](C)CN([C@H](C)CO)C(=O)c2cc(NS(=O)(=O)c3ccc(F)cc3)ccc2O1 | 11.3% (inactive)
C/C=C/c1ccc([C@@H]2[C@H](CO)N(C(=O)c3cnccn3)C23CN(C(C)=O)C3)cc1 | 2.93% (inactive)

Compound | growth activity, negative = inhibition
CN1C(=O)c2cc(NC(=O)C3CC3)ccc2OC[C@@H]2O[C@H](CC(=O)NCC3CCCCC3)CC[C@@H]21 | -3.31% (inactive)
CNC(=O)C[C@@H]1CC[C@@H]2[C@@H](COc3ccc(NC(=O)c4ccc(F)cc4)cc3C(=O)N2C)O1 | 8.61% (inactive)
O=C(c1cccc(F)c1)N1CC[C@@H]2[C@H](CO)Nc3ccc(-c4ccccc4)cc3[C@@H]21 | 6.91% (inactive)
COc1ccc(CN(C)C[C@H]2OCCCC[C@H](C)Oc3ccc(NS(C)(=O)=O)cc3C(=O)N([C@H](C)CO)C[C@@H]2C)cc1 | -0.222% (inactive)
C[C@H](O)C#Cc1ccc2c(c1)O[C@@H](CN(C)C(=O)C1CCCCC1)[C@H](C)CN([C@@H](C)CO)S2(=O)=O | -2.82% (inactive)
C[C@@H]1CCCCO[C@@H](CN(C)C(=O)Nc2ccc3c(c2)OCO3)[C@H](C)CN([C@H](C)CO)C(=O)c2cc(NC(=O)CCCN(C)C)ccc2O1 | 5.23% (inactive)
O=C(O)C[C@@H]1CC[C@H](NC(=O)CCN2CCCCC2)[C@H](CO)O1 | -9.12% (inactive)
CN1c2ccc(-c3ccccc3F)cc2[C@H]2[C@H](CCN2C(=O)Nc2cc(F)ccc2F)[C@H]1CO | 38.2% (inactive)
CCCNC(=O)N1[C@H](CO)[C@@H]2c3ccccc3N(C(=O)C3CC3)C[C@@H]21 | 1.07% (inactive)
CO[C@@H]1CN(C)C(=O)c2cc(NC(=O)Nc3cccc(Cl)c3)ccc2OC[C@@H](C)N(C)C[C@@H]1C | -2.08% (inactive)
O=S(=O)(N[C@H]1CC[C@@H](CCNS(=O)(=O)c2ccccc2Cl)O[C@@H]1CO)c1ccccc1 | -8.16% (inactive)
CCS(=O)(=O)Nc1ccc2c(c1)C(=O)N(C)[C@@H]1CC[C@@H](CC(=O)NC)O[C@H]1CO2 | 3.49% (inactive)
CO[C@H]1CN(C)C(=O)c2ccc(NC(=O)Nc3ccc4c(c3)OCO4)cc2OC[C@H](C)NC[C@H]1C | -11.3% (inactive)
CCCNC(=O)C[C@@H]1CC[C@H]2[C@@H](COC[C@H](O)CN2C(=O)Nc2ccc(Cl)c(Cl)c2)O1 | -57.2% (inactive) and -25.4% (inactive)
C[C@@H]1CN([C@H](C)CO)C(=O)c2cc(NC(=O)Nc3ccc(C(F)(F)F)cc3)ccc2O[C@@H](C)CCCCO[C@@H]1CN(C)Cc1ccc(C(F)(F)F)cc1 | 0.541% (inactive)
CCCNC(=O)N1CC2(C1)[C@H](c1ccccc1)[C@@H](CO)N2Cc1cccc(Cl)c1 | 17% (inactive)
O=C(Cc1cccnc1)N1CC(=O)N2[C@@H](CO)[C@@H](c3ccc(C#CC4CCCC4)cc3)[C@@H]2C1 | -15.5% (inactive)
COc1ccc2c3c([nH]c2c1)[C@@H](CO)N(C(C)=O)CC31CN(C(=O)Nc2ccc(F)cc2)C1 | 1.62% (inactive)
CCCC(=O)Nc1ccc2c(c1)OC[C@H](C)N(Cc1ccc(F)cc1)C[C@H](C)[C@H](OC)CN(C)C2=O | -2.55% (inactive)
CCCC(=O)Nc1ccc2c(c1)C(=O)N(C)[C@H]1CC[C@@H](CC(=O)NCC(F)(F)F)O[C@@H]1CO2 | 4.45% (inactive)
Cc1noc(C)c1NC(=O)N(C)C[C@H]1OCCCC[C@@H](C)Oc2ccc(NS(=O)(=O)c3ccc(Cl)cc3)cc2C(=O)N([C@@H](C)CO)C[C@H]1C | -9.03% (inactive)
CO[C@@H]1CN(C)C(=O)c2ccc(NC(=O)NC(C)C)cc2OC[C@@H](C)N(C)C[C@H]1C | -0.836% (inactive)
COc1ccc(-c2ccc3c(c2)[C@@H]2[C@@H](CCN2C(=O)NC2CCCC2)[C@@H](CO)N3C)cc1 | -8.11% (inactive)
COCc1cn(CC[C@@H]2CC[C@@H](NC(=O)Nc3ccc(C(F)(F)F)cc3)[C@H](CO)O2)nn1 | 1.56% (inactive)
O=C(Cc1ccccc1)N1CC2(C1)[C@H](c1ccccc1)[C@@H](CO)N2C(=O)c1cccnc1 | 1.92% (inactive)
COc1ccc2c3c(n(C)c2c1)[C@H](CO)N(C(=O)Cc1ccccc1)CC31CCN(C)CC1 | -5.17% (inactive)
CCCNC(=O)C[C@H]1CC[C@H]2[C@@H](COC[C@@H](O)CN2C(=O)Nc2ccc(Cl)c(Cl)c2)O1 | -102% (active) and -6.65% (inactive)

Compound | growth activity, negative = inhibition
O=C(C[C@H]1CC[C@H]2[C@@H](COC[C@@H](O)CN2C(=O)Nc2ccc(C(F)(F)F)cc2)O1)NC1Cc2ccccc2C1 | -97.2% (active) and 27.2% (inactive)
O=C(c1ccncc1)N1C[C@H]2[C@@H](c3ccccc31)[C@H](CO)N2Cc1ccc(F)cc1 | -10.6% (inactive)
CN(C)CC(=O)N1[C@H](C(=O)NC2CCC2)[C@@H](CO)[C@@H]2Cn3c(ccc(-c4ccc(F)cc4)c3=O)[C@@H]21 | -0.849% (inactive)
CN(C)CC#Cc1ccc([C@H]2[C@H]3CN(C(=O)c4cccc(F)c4)CC(=O)N3[C@H]2CO)cc1 | 2.12% (inactive)
CCCNC(=O)C[C@H]1C[C@H]2c3cc(NC(=O)NC4CCCCC4)ccc3O[C@H]2[C@H](CO)O1 | -4.2% (inactive)
CC(=O)N1[C@H](CO)[C@H](c2ccccc2)[C@H]1CN(C(=O)c1ccccc1F)C(C)C | 2.62% (inactive)
O=C(c1cnccn1)N1CC2(C1)[C@H](c1ccccc1)[C@H](CO)N2C(=O)c1ccccc1 | -0.792% (inactive)
CC=Cc1ccc2n(c1=O)C[C@H]1[C@H](CO)[C@@H](C(=O)NCCc3cn(C)cn3)[C@@H]2N1C(=O)CC (mixture of isomers) | 1.45% (inactive)
CCS(=O)(=O)N1CC(=O)N2[C@H](CO)[C@@H](c3ccc(C#Cc4cccc(F)c4)cc3)[C@@H]2C1 | -11.9% (inactive)
CC=Cc1ccc2n(c1=O)C[C@H]1[C@H](CO)[C@@H](C(=O)NC3CCCC3)[C@@H]2N1C(=O)c1cnccn1 (mixture of isomers) | 3.3% (inactive)
C[C@H](CO)N1C[C@H](C)[C@@H](CN(C)C(=O)C2CCC2)Oc2cc(C3=CCCCC3)ccc2S1(=O)=O | -7.06% (inactive)
COc1ccc2c3c(n(C)c2c1)[C@@H](CO)N(C)CC31CN(CC2CC2)C1 | 1.27% (inactive)
C[C@@H]1CN([C@@H](C)CO)C(=O)Cc2cc(NC(=O)Nc3ccc(C(F)(F)F)cc3)ccc2O[C@H]1CN(C)Cc1ccc(C(=O)O)cc1 | 4.68% (inactive)
Cc1ccccc1S(=O)(=O)NCC[C@@H]1CC[C@H](NC(=O)C2CCC2)[C@@H](CO)O1 | 2.36% (inactive)
CO[C@H]1O[C@H](CO)[C@@H](OC(=O)Nc2ccc(C(F)(F)F)cc2)[C@H](OC(=O)Nc2ccc3c(c2)OCO3)[C@H]1OC(=O)Nc1ccc2c(c1)OCO2 | 16.4% (inactive)
COCc1cn(CC[C@H]2CC[C@H](NC(=O)Cc3cccnc3)[C@H](CO)O2)nn1 | 1.58% (inactive)
COc1ccc(CN(C)C[C@@H]2OCCCC[C@H](C)Oc3ccc(NS(=O)(=O)c4ccc(F)cc4)cc3C(=O)N([C@H](C)CO)C[C@H]2C)cc1 | 8.17% (inactive)
Cc1ccccc1S(=O)(=O)N1C[C@@H]2N[C@H](C1)C2c1ccc(-c2cccc(C(=O)N(C)C)c2)cc1 (some centres undefined) | 4.24% (inactive)
O=C(CN1CCOCC1)NCC[C@@H]1CC[C@@H](NC(=O)Nc2ccccc2)[C@H](CO)O1 | 0.549% (inactive)
CC(=O)N1CC[C@@H]2[C@H](CO)Nc3ccc(C#Cc4ccccc4F)cc3[C@@H]21 | -13.8% (inactive)
CNC[C@H]1OCCCC[C@H](C)Oc2ccc(NC(=O)Nc3ccc(C(F)(F)F)cc3)cc2C(=O)N([C@H](C)CO)C[C@@H]1C | 8.32% (inactive)
CCCNC(=O)N1CCC2(CC1)CN(C(=O)CN1CCOCC1)[C@H](CO)c1[nH]c3cc(OC)ccc3c12 | 5.44% (inactive)
CCCNC(=O)C[C@H]1CC[C@H]2[C@@H](COC[C@H](O)CN2C(=O)CC)O1 | 7.43% (inactive) and 9.67% (inactive)
C[C@@H]1CN([C@@H](C)CO)S(=O)(=O)c2ccc(/C=C/c3ccccc3)cc2O[C@H]1CN(C)C(=O)Nc1cc(F)ccc1F | 4.39% (inactive)
CC(=O)N(C)C[C@H]1[C@H](c2ccc(C3=CCCCC3)cc2)[C@H](CO)N1CC1CC1 | 33.9% (inactive)
